Measurements published in PubChem BioAssay (NCATS).
Records with an inconclusive call do not appear. Calls of active or inactive are those of the source. Calls follow the shape of the dose curve; as a rule, active = well fitted curve in the direction sought with a large enough effect; inconclusive = small, poorly fitted or top-dose-only effect, or another doubt; inactive = no such curve, though single readings can be large; an effect the other way counts as inactive or inconclusive. Starred links: 1 amine or outer side, 2 acyl side, 3 side chain; linkers in the order of their positions; H or OH if unused. Positions of bridges follow the written chain, without caps; N, C: chain ends. Non-standard residues stand in square brackets, D forms with d. Residues, ends and D or L forms follow the SMILES beside them. Chains are numbered I, II in the order given. Actinocin(9to1) = Cc1c2oc3c(C)ccc(C(=O)[*:1])c3nc-2c(C(=O)[*:2])c(N)c1=O; NMeV = CN[CH](C(=O)O)C(C)C; Sar = CNCC(=O)O

Legend:
[1] = Quantitative High-Throughput drug screen in 47 multiple myeloma cell lines against the NCATS MIPE library collection: KHM11_PLB cell viability assay (AID 1918962); also: nearly all actives have a fitted effect of over 35% in size
Outline: (§1)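 Inhibition of cell viability is measured here. Each line was plated at 500 cells per well, treated with MIPE 4.0 drugs, kept 48 hours at 37C, then assayed for ATP content by CellTiter-Glo luminescence.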

[2] = Quantitative High-Throughput drug screen in 47 multiple myeloma cell lines against the NCATS MIPE library collection: JIM3_ECACC cell viability assay (AID 1918963; also: nearly all actives have a fitted effect of over 35% in size)
Outline: as §1

[3] = Quantitative High-Throughput drug screen in 47 multiple myeloma cell lines against the NCATS MIPE library collection: JIM1_ECACC cell viability assay (AID 1918964)
Outline: (§2)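 Relative luminescence from CellTiter-Glo served as the viability signal, referenced to DMSO-treated (100%) and cell-free medium (0%) controls. Treatment lasted 48 hours at 37C with 500 cells per well.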

[4] = Quantitative High-Throughput drug screen in 47 multiple myeloma cell lines against the NCATS MIPE library collection: INA6_PLB cell viability assay (AID 1918965; also: nearly all actives have a fitted effect of over 55% in size)
Outline: (§3)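 qHTS of the MIPE 4.0 collection: 500 myeloma cells/well, 48 h drug exposure at 37C in 5% CO2, then CellTiter-Glo for 5 min at room temperature before luminescence reading.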

[5] = Quantitative High-Throughput drug screen in 47 multiple myeloma cell lines against the NCATS MIPE library collection: JJN3_DSMZ cell viability assay (AID 1918966; also: nearly all actives have a fitted effect of over 50% in size)
Outline: as §2

[6] = Quantitative High-Throughput drug screen in 47 multiple myeloma cell lines against the NCATS MIPE library collection: H1112_PLB cell viability assay (AID 1918967; also: nearly all actives have a fitted effect of over 30% in size)
Outline: as §2

[7] = Quantitative High-Throughput drug screen in 47 multiple myeloma cell lines against the NCATS MIPE library collection: Karpas25_ECACC cell viability assay (AID 1918968; also: nearly all actives have a fitted effect of over 35% in size)
Outline: as §2

[8] = Quantitative High-Throughput drug screen in 47 multiple myeloma cell lines against the NCATS MIPE library collection: KMS27_JCRB cell viability assay (AID 1918970); settings: KMS27 myeloma cells, CellTiter-Glo ATP viability, 48 h; viability (% of DMSO): at 45.8 µM (top of the series); also: nearly all actives have a fitted effect of over 30% in size
Outline: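 CellTiter-Glo luminescence after 48 h drug exposure at 37 °C; 500 cells/well, 1536-well format, pin-tool compound addition; DMSO = 100%, media-only = 0% viability.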

[9] = Quantitative High-Throughput drug screen in 47 multiple myeloma cell lines against the NCATS MIPE library collection: KMS12BM_JCRB cell viability assay (AID 1918971); also: nearly all actives have a fitted effect of over 35% in size
Outline: (§4)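 Viability readout: CellTiter-Glo luminescence following 5 min room-temperature incubation with reagent. Prior exposure: 48 h, 37C, humidified 5% CO2, 500 cells per well.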

[10] = Quantitative High-Throughput drug screen in 47 multiple myeloma cell lines against the NCATS MIPE library collection: KMS12PE_JCRB cell viability assay (AID 1918972); also: nearly all actives have a fitted effect of over 30% in size
Outline: as §3

[11] = Quantitative High-Throughput drug screen in 47 multiple myeloma cell lines against the NCATS MIPE library collection: KMS21BM_JCRB cell viability assay (AID 1918974); settings: ATP luminescence, 48 h; viability: at 45.8 µM (top of the series)
Outline: as §2

[12] = Quantitative High-Throughput drug screen in 47 multiple myeloma cell lines against the NCATS MIPE library collection: KMS26_JCRB cell viability assay (AID 1918975); also: nearly all actives have a fitted effect of over 45% in size
Outline: as §4

[13] = Quantitative High-Throughput drug screen in 47 multiple myeloma cell lines against the NCATS MIPE library collection: MMM1_PLB cell viability assay (AID 1918976); also: nearly all actives have a fitted effect of over 35% in size
Outline: (§5)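 Viability after 48 h drug exposure was measured as ATP-dependent luminescence. Cells, 500 per well, sat at 37 °C under 5% CO2; DMSO wells set 100%, media-only wells 0%.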

[14] = Quantitative High-Throughput drug screen in 47 multiple myeloma cell lines against the NCATS MIPE library collection: MOLP8_DSMZ cell viability assay (AID 1918977); also: nearly all actives have a fitted effect of over 45% in size
Outline: as §5

[15] = Quantitative High-Throughput drug screen in 47 multiple myeloma cell lines against the NCATS MIPE library collection: NCIH929_DSMZ cell viability assay (AID 1918978); also: nearly all actives have a fitted effect of over 35% in size
Outline: as §5

[16] = Quantitative High-Throughput drug screen in 47 multiple myeloma cell lines against the NCATS MIPE library collection: OCIMY1_PLB cell viability assay (AID 1918979); also: nearly all actives have a fitted effect of over 35% in size
Outline: as §5

[17] = Quantitative High-Throughput drug screen in 47 multiple myeloma cell lines against the NCATS MIPE library collection: MM1S_ATCC cell viability assay (AID 1918980); also: nearly all actives have a fitted effect of over 45% in size
Outline: as §5

[18] = Quantitative High-Throughput drug screen in 47 multiple myeloma cell lines against the NCATS MIPE library collection: MM1R_ATCC cell viability assay (AID 1918981); also: nearly all actives have a fitted effect of over 35% in size
Outline: as §5

[19] = Quantitative High-Throughput drug screen in 47 multiple myeloma cell lines against the NCATS MIPE library collection: KMS20_JCRB cell viability assay (AID 1918973); also: nearly all actives have a fitted effect of over 45% in size
Outline: as §2

[20] = Quantitative High-Throughput drug screen in 47 multiple myeloma cell lines against the NCATS MIPE library collection: LP1_DSMZ cell viability assay (AID 1918982); also: nearly all actives have a fitted effect of over 35% in size
Outline: as §5
Potency is read from the fitted curve at half-maximal effect.

## O=C1NC(=O)C(=Cc2ccc3nccc(-c4ccncc4)c3c2)S1
[1]
  Potency: 46.9 nM (active)
[2]
  Potency: 296 nM (active)
[3]
  Potency: 29.6 nM (active)
[4]
  Potency: 148 nM (active)
[5]
  Potency: 93.5 nM (active)
[6]
  Potency: 1050 nM (active)
[7]
  Potency: 29.6 nM (active)
[8]
  Potency: 29.6 nM (active)
[9]
  Potency: 332 nM (active)
[10]
  Potency: 332 nM (active)
[11]
  Potency: 166 nM (active)
[12]
  Potency: 187 nM (active)
[13]
  Potency: 235 nM (active)
[14]
  Potency: 166 nM (active)
[15]
  Potency: 29.6 nM (active)
[16]
  Potency: 235 nM (active)
[17]
  Potency: 118 nM (active)
[18]
  Potency: 105 nM (active)

## Cc1c2oc3c(C)ccc(C(=O)NC4C(=O)NC(C(C)C)C(=O)N5CCCC5C(=O)N(C)CC(=O)N(C)C(C(C)C)C(=O)OC4C)c3nc-2c(C(=O)NC2C(=O)NC(C(C)C)C(=O)N3CCCC3C(=O)N(C)CC(=O)N(C)C(C(C)C)C(=O)OC2C)c(N)c1=O (configuration not stated) (I: TVP[Sar][NMeV] / II: TVP[Sar][NMeV]; ester I:1-I:C, II:1-II:C; linker I:N-II:N via Actinocin(9to1); configuration not given here)
[1]
  Potency: inactive
[2]
  Potency: inactive
[3]
  Potency: inactive
[4]
  Potency: inactive
[5]
  Potency: inactive
[6]
  Potency: inactive
[7]
  Potency: inactive
[8]
  Potency: inactive
[9]
  Potency: inactive
[10]
  Potency: inactive
[19]
  Potency: inactive
[12]
  Potency: inactive
[13]
  Potency: inactive
[14]
  Potency: inactive
[15]
  Potency: inactive
[16]
  Potency: inactive
[17]
  Potency: inactive
[18]
  Potency: inactive
[20]
  Potency: inactive

## Oc1ccc(-c2ccc(-c3cc(Nc4cccc(CNC5CC5)c4)n[nH]3)cc2)c(O)c1
[1]
  Potency: 743 nM (active)
[2]
  Potency: 1870 nM (active)
[3]
  Potency: 264 nM (active)
[4]
  Potency: 662 nM (active)
[5]
  Potency: 1320 nM (active)
[6]
  Potency: 1480 nM (active)
[7]
  Potency: 1050 nM (active)
[8]
  Potency: 743 nM (active)
[9]
  Potency: 2640 nM (active)
[10]
  Potency: 1050 nM (active)
[19]
  Potency: 1320 nM (active)
[12]
  Potency: 3320 nM (active)
[13]
  Potency: 2350 nM (active)
[14]
  Potency: 2090 nM (active)
[16]
  Potency: 9350 nM (active)
[17]
  Potency: 1660 nM (active)
[20]
  Potency: 2640 nM (active)

## Nc1ccc(C(=O)Nc2cccc(-c3nc(N4CCOCC4)c4oc5ncccc5c4n3)c2)cn1
[1]
  Potency: 7430 nM (active)
[2]
  Potency: 4180 nM (active)
[3]
  Potency: 5260 nM (active)
[4]
  Potency: 3320 nM (active)
[5]
  Potency: 5260 nM (active)
[6]
  Potency: 4180 nM (active)
[7]
  Potency: 2350 nM (active)
[8]
  Potency: 6620 nM (active)
[9]
  Potency: 23500 nM (active)
[10]
  Potency: 2640 nM (active)
[11]
  Potency: 10500 nM (active)
[12]
  Potency: 2350 nM (active)
[13]
  Potency: 16600 nM (active)
[14]
  Potency: 20900 nM (active)
[15]
  Potency: 2640 nM (active)
[16]
  Potency: 16600 nM (active)
[17]
  Potency: 23500 nM (active)
[18]
  Potency: 13200 nM (active)

## COc1ccc(S(=O)(=O)Nc2cc(-c3c(O)ccc4ccccc34)c(O)c3ccccc23)cc1
[1]
  Potency: 14800 nM (active)
[2]
  Potency: 9350 nM (active)
[3]
  Potency: 3320 nM (active)
[4]
  Potency: 2960 nM (active)
[5]
  Potency: 8330 nM (active)
[6]
  Potency: 9350 nM (active)
[7]
  Potency: 5260 nM (active)
[8]
  Potency: 14800 nM (active)
[9]
  Potency: 26400 nM (active)
[10]
  Potency: 13200 nM (active)
[19]
  Potency: 9350 nM (active)
[11]
  Potency: 18700 nM (active)
[12]
  Potency: 14800 nM (active)
[13]
  Potency: 16600 nM (active)
[14]
  Potency: 7430 nM (active)
[15]
  Potency: 3320 nM (active)
[16]
  Potency: 10500 nM (active)
[17]
  Potency: 2350 nM (active)
[18]
  Potency: 23500 nM (active)
[20]
  Potency: 16600 nM (active)

## CC(=O)[C@]1(O)Cc2c(O)c3c(c(O)c2[C@@H](O[C@H]2C[C@H](N)[C@@H](O)[C@H](C)O2)C1)C(=O)c1ccccc1C3=O
[1]
  Potency: 296 nM (active)
[2]
  Potency: 264 nM (active)
[3]
  Potency: 1180 nM (active)
[4]
  Potency: 93.5 nM (active)
[5]
  Potency: 209 nM (active)
[6]
  Potency: 187 nM (active)
[7]
  Potency: 148 nM (active)
[8]
  Potency: 1180 nM (active)
[9]
  Potency: 235 nM (active)
[10]
  Potency: 2090 nM (active)
[19]
  Potency: 105 nM (active)
[12]
  Potency: 264 nM (active)
[13]
  Potency: 148 nM (active)
[14]
  Potency: 132 nM (active)
[15]
  Potency: 166 nM (active)
[16]
  Potency: 743 nM (active)
[17]
  Potency: 16.6 nM (active)
[18]
  Potency: 52.6 nM (active)
[20]
  Potency: 1320 nM (active)

## O=C(CCCCCCC(=O)Nc1cccnc1)NO
[1]
  Potency: 8330 nM (active)
[2]
  Potency: 16600 nM (active)
[3]
  Potency: 4180 nM (active)
[4]
  Potency: 833 nM (active)
[5]
  Potency: 4180 nM (active)
[6]
  Potency: 5900 nM (active)
[7]
  Potency: 1660 nM (active)
[8]
  Potency: 7430 nM (active)
[9]
  Potency: 1870 nM (active)
[10]
  Potency: 2960 nM (active)
[11]
  Potency: 2350 nM (active)
[12]
  Potency: 3720 nM (active)
[14]
  Potency: 3320 nM (active)
[15]
  Potency: 3720 nM (active)
[16]
  Potency: 14800 nM (active)
[17]
  Potency: 3320 nM (active)
[18]
  Potency: 2640 nM (active)

## CCC(C=C[C@@H]1OC(=O)C=C[C@H]1C)=C[C@H](C)CC=CC(C)=C[C@@H](C)C(=O)[C@@H](C)[C@H](O)[C@@H](C)CC(C)=CC(=O)O
[1]
  Potency: 43.9 nM (active)
[2]
  Potency: 34.9 nM (active)
[3]
  Potency: 15.6 nM (active)
[4]
  Potency: 15.6 nM (active)
[5]
  Potency: 22 nM (active)
[6]
  Potency: 39.2 nM (active)
[7]
  Potency: 19.6 nM (active)
[8]
  Potency: 9.8 nM (active)
[9]
  Potency: 19.6 nM (active)
[10]
  Potency: 19.6 nM (active)
[19]
  Potency: 8.8 nM (active)
[12]
  Potency: 31.1 nM (active)
[13]
  Potency: 27.7 nM (active)
[14]
  Potency: 19.6 nM (active)
[15]
  Potency: 19.6 nM (active)
[16]
  Potency: 27.7 nM (active)
[17]
  Potency: 15.6 nM (active)
[18]
  Potency: 9.8 nM (active)
[20]
  Potency: 27.7 nM (active)
